# This is a sample that favours compounds with a hit; in the whole collection about 0.83% have one here.
# GLS inhibitor = glutaminase GLS (human) inhibition | Potency, µM (top dose mostly 45.5 µM), inactives show at the highest dose activity change, negative = inhibition, actives largely listed as inhibitors | O94925 | 410,000 compounds, 0.21% hits | GLS enzymatic activity, qHTS titration | AID 624170; active = well fitted inhibition curve with a large enough effect; inconclusive = small, poorly fitted or top-dose-only effect, or another doubt; inactive = no such curve, though single readings can be large or run the other way; also: potency is read from the fitted curve at half-maximal effect; % is scaled to controls: 0 for no effect and ±100 for the full control effect
#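 hKGA in 45 mM KH2PO4 pH 8.2, 0.02% Tween-20 with pin-transferred compounds; 1 mM L-glutamine (stock) plus glutamate oxidase/HRP/Amplex Red coupling added. Fluorescence read initially and after 30 min at RT.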
# Menin-MLL TR inh = inhibitors of human menin-MLL interaction, mutant MLL peptide. Menin + Texas Red MLL mutant peptide, fluorescence polarization. Potency, µM (doses to about 61.6 µM), for inactives: at the highest dose FP activity change, negative = inhibition, usual class: inhibitors. 270,000 compounds, 0.23% hits. AID 1768; active = well fitted inhibition curve with a large enough effect in the polarisation, with a control signal flat, not every such curve was filed as active; inconclusive = small, poorly fitted or top-dose-only effect, or effect the other way, or a change in a side signal; inactive = no such curve, though single readings can be large or run the other way; the % refers to the polarisation; also: potency is read from the fitted curve at half-maximal effect; % of control where 0% means no effect
# MLL CXXC-DNA inh = MLL CXXC-DNA interaction inhibition; MLL-CXXC / FITC-HOXA9 DNA fluorescence polarization; Potency, µM (titrated, usually from 115 µM), without a hit: top-dose activity change, negative = inhibition, actives largely listed as inhibitors; 290,000 compounds, 0.037% hits; Q03164; active = well fitted inhibition curve with a large enough effect in the polarisation, with a control signal flat, not every such curve was filed as active; inconclusive = small, poorly fitted or top-dose-only effect, or effect the other way, or a change in a side signal; inactive = no such curve, though single readings can be large or run the other way; the % refers to the polarisation; also: potency is read from the fitted curve at half-maximal effect
#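 Purified MLL-CXXC (added from a 7 uM solution) was preincubated 5 min at ambient with pinned compounds in 50 mM Tris-HCl pH 7.5, 50 mM NaCl, 1 mM DTT, 0.05% BSA. Fluorescein-labeled HOX-A9 DNA (50 nM solution) followed, 30 min, then polarization read.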
# Menin-MLL FL inh = inhibitors of human menin-MLL interaction, wild-type MLL peptide | Fluorescence polarization, fluorescein-MLL peptide displacement from menin | FP activity change, % at 61.4 µM | 290,000 tested, under 10 active | AID 1766; active = well fitted curve in the direction sought with a large enough effect in the polarisation, not every such curve was filed as active; inconclusive = small, poorly fitted or top-dose-only effect, or effect the other way, or a change in a side signal; inactive = no such curve, though single readings can be large or run the other way; the % refers to the polarisation; also: % of control where 0% means no effect
# Six1-Eya2 inh = blocks human Six1 binding to Eya2; AlphaScreen GST-Six1/His-Eya2 binding, biochemical; stronger effect = lower value; activity change, % (concentration not given with the values); 360,000 compounds, 0.56% hits; AID 651725; also: % is scaled to controls: 0 for no effect and ±100 for the full control effect
#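 Six1/Eya2 binding was read as AlphaScreen signal after compounds were pinned into GST-Six1 plus His-tagged Eya2 (5X stock 250/500 nM) in pH 8.0 Tris/NaCl/TCEP buffer, beads added, then incubated 1 h, 37 C, dark.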
# CtBP-E1A inh = blocks the CtBP interaction with E1A; 340,000 compounds, 0.49% hits; activity change, % (test concentration not listed); AlphaScreen GST-E1A/His-CtBP binding, 1536-well; stronger effect = lower value; also: % is scaled to controls: 0 for no effect and ±100 for the full control effect
#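 AlphaScreen with 125 nM GST-E1A and 125 nM His-CtBP (5X stocks) in Tris pH 8.0, 300 mM NaCl, BSA, Tween 20, TCEP. Compounds preincubated 2 h at 37 deg C, then glutathione donor/nickel acceptor beads added for 1 h at 37 deg C in dark.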
# * marks the source's active call; other numbers are inactive results; u = inconclusive; x = no result shown; [ ] = dose if it differs, or a comment. Rule as the data show it, unless noted: active = activity change below about -65%; inconclusive = mostly about -30% to -63%; inactive = weaker than that.
SMILES,GLS inhibitor,Menin-MLL TR inh,MLL CXXC-DNA inh,Menin-MLL FL inh,Six1-Eya2 inh,CtBP-E1A inh
CC[C@@H](C)[C@H](CNC)NC[C@@H](Cc1cccc2ccccc12)NCCc1cccc(C(F)(F)F)c1,3%,32µM*,127%,1,0,-20
O=C1/C(=C/c2ccncc2)SC(=S)N1Nc1ccccc1,8.9µM*,x,0%,11,-3,-12
O=C(Nc1nc(-c2cc(Cl)sc2Cl)cs1)c1ccc(Br)s1,16%,u,18%,4,2,1
COc1ccc(Nc2cc3n(c(=O)n2)CCc2cc(OC)c(OC)cc2-3)cc1,-21%,-29%,-13%,-1,-79*,u
CCOc1ccc(/C=C(\C#N)C(=O)NCC2CCCO2)cc1OCC (centres undefined),-4%,3%,3%,10,-5,-66*
Nc1nnnn1/N=C/c1cc(Br)ccc1O,-2%,x,x,x,-92*,-94*
CCOC(=O)C1Nc2ccc(C(=O)O)cc2C2C=CCC12 (centres undefined),3.2µM*,u,u,u,u,-22
CCc1ccc(CNC(=O)c2sc3ncnc(N(C)C4CCCCC4)c3c2C)cc1,-10%,x,x,x,x,x
O=C(Nn1cc(C(=O)Nc2ccccc2F)c2ccccc2c1=O)c1cnccn1,4%,20%,4%,4,-78*,u
COc1cc(/C=N/NC(=S)Nc2cccc(S(=O)(=O)N(C)C)c2)cc(OC)c1O,33%,u,-4%,3,-21,5
Fc1ccc(NC(=S)NN=Cc2ccccc2Cl)cc1,2%,x,x,x,-20,-11
COc1ccc(Oc2nc3c(c(=O)n(C)c(=O)n3C)n2Cc2ccccc2Cl)cc1,4%,x,x,x,x,x
COc1ccc(/C=N/Nc2snc(SC)c2C#N)cc1OC,5%,u,-4%,6,-17,u
CC(=O)c1c2c3c(cccc3n(C)c1=O)C(=O)c1ccccc1-2,7%,-8%,-23%,u,-22,x
O=C(N/N=C/c1ccccc1O)NC12CC3CC(CC(C3)C1)C2,3%,16%,6%,-1,1,-7
O=c1c2ccccc2nc2c3ccccc3c(NCc3cccnc3)nn12,-2%,-11%,u,-1,-4,-22
COc1ccc(C2=Nn3c(nnc3-c3cc(C)[nH]n3)SC2)cc1,3%,x,-7%,1,-77*,u
Cc1ccc(C2(CCNCc3ccc(N(C)C)cc3)CCOC(C(C)C)C2)cc1 (centres undefined),18%,u,7%,0,u,u
O=C(O)C(=O)Nc1cccc(C2=NN=N[N]2)c1,-14%,x,x,x,x,x
CCOc1cc(/C=N/NC(=O)C(=O)N/N=C/c2ccc(O)c(OCC)c2)ccc1O,-24%,u,-1%,2,-9,1
Oc1ccccc1C=NNC(=S)Nc1ccc(F)cc1,11%,x,x,x,-76*,-92*
COc1ccccc1Nc1nc(-c2c(C)nc3ncccn23)cs1,u,-21%,7%,0,-85*,-92*
CC(C)C[C@@H](COCc1ccc([N+](=O)[O-])cc1)N1CCN(C(=O)c2ccc(C(F)(F)F)cc2)CCC1=O,0%,x,x,x,-69*,-90*
COC(=O)c1cc(NC(=O)c2ccccc2)c(=O)oc1/C=C/Nc1ccc(Oc2ccccc2)cc1,-9%,10µM*,u,u,6,23
CC(=O)c1c(O)cc(O)c(C(C)=O)c1O,13%,x,-1%,4,5,6
SMILES,GLS inhibitor,Menin-MLL TR inh,MLL CXXC-DNA inh,Menin-MLL FL inh,Six1-Eya2 inh,CtBP-E1A inh
O=C(NN1C(=O)/C(=C/c2cccs2)SC1=S)c1ccncc1,25%,x,-14%,3,-70*,-72*
COc1cc(NS(=O)(=O)c2ccc(C)cc2)c2ncccc2c1,9%,41%,-3%,4,-72*,-79*
CC(C)C(N)c1csc(Nc2ccc(C(=O)NCCCO)cn2)n1 (centres undefined),30%,x,x,x,u,-75*
Oc1c(Cl)cc(Cl)cc1CNc1nccs1,7%,40%,-15%,-3,-65*,-83*
CC(=O)c1ccc(N2CCN(C(=O)CCS(=O)(=O)c3ccc4c(c3)oc(=O)n4C)CC2)cc1,0%,x,x,x,x,x
CC(=O)c1ccc(NC(=O)c2ccc(C)c(S(=O)(=O)N3CCOCC3)c2)cc1,-2%,5%,4%,0,-21,14
Cc1ccc2c(c1C)NC(C(=O)O)C1CC=CC21 (centres undefined),u,u,-10%,u,-26,-6
Cc1ccn(CC(=O)N/N=C/c2cc([N+](=O)[O-])ccc2O)n1,12%,5%,8%,x,-90*,-93*
O=C(Oc1c(Cl)cc(Cl)c2cccnc12)c1cccc([N+](=O)[O-])c1,4%,5%,-6%,-5,-88*,-98*
NC(=O)NC(=O)CC1S/C(=N/N=C2\CSC(=O)N2)NC1=O (centres undefined),26%,21%,u,6,-90*,-93*
NC(=O)c1ccc(N2CCN(c3ccc(O)cc3)CC2)c([N+](=O)[O-])c1,13µM*,u,11%,4,-7,-15
O=C(COc1ccccc1C(=O)N/N=C\c1ccc(O)c(O)c1)N/N=C/c1ccc(O)c(O)c1,-4%,u,45%,4,-79*,-77*
O=C(N/N=C/c1cc([N+](=O)[O-])ccc1O)C1C2CCCCC21 (centres undefined),x,u,-4%,1,x,x
Cn1nnnc1SCCCNCc1ccccc1OCc1ccccc1Cl,-5%,x,x,x,x,x
Oc1ccc(N=Nc2ccccc2-c2nn[nH]n2)c(O)c1,20%,u,u,u,-86*,x
O=C1CSC(=S)N1N=Cc1c(O)ccc2ccccc12,26%,x,x,x,-88*,-89*
COc1cc([N+](=O)[O-])cc(/C=N\NC(=O)C2COc3ccccc3O2)c1O (centres undefined),-2%,x,0%,9,-89*,x
O=C(c1csnn1)N1CCC2(CCN(Cc3ccccc3)CC2)CC1,x,0%,x,3,x,x
